Experimental findings from the supplement of paper PMC9844399 are described below.

Structures can show the parent of a compound that is named as a salt.
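Note: Hoechst-stained nuclei counted by automated confocal imaging of four fields per well in 384-well plates, with the robust Z-score based on the per-plate DMSO median and robust SD.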

The subject of this assay is HeLa. Put plainly: nuclear count per well, robust Z-score vs DMSO; higher = more cells (less toxicity). The conditions noted are these: 10 µM; 6 h.
As to `CO[C@H]1O[C@@H]2O[C@@]3(C)CC[C@H]4[C@H](C)CC[C@@H]([C@H]1C)[C@@]24OO3` [Artemether], the “nuclear count per well” value was -0.294.
To `C[C@@H](O)[C@H]1C(=O)N2C(C(=O)O)=C(SCCNC=N)C[C@H]12` [Imipenem] belongs 0.11; to `CC(=O)C1=C(O)C=C2Oc3c(C(C)=O)c(O)c(C)c(O)c3[C@@]2(C)C1=O` [(+)Usnic acid], -0.287; to `C[C@]12CC[C@@H]3c4ccc(O)cc4CC[C@H]3[C@@H]1CC[C@@H]2O` [Estradiol], -0.229.
To `NCCc1c[nH]cn1` [Histamine] belongs 0.741; to `Cc1ccc(C(=O)COC(=O)c2cccc(NC(=O)c3ccc([N+](=O)[O-])cc3[N+](=O)[O-])c2)cc1`, -0.226; to `CCCCCC(=O)/C=C/C=C\C/C=C\C/C=C\CCCC(=O)O` [15-Ketoicosatetraenoic acid], -0.149.
As for `C[N+](C)(C)CCOC(=O)CCC(=O)OCC[N+](C)(C)C`, the figure is -0.221; as for `CC(C)NCC(O)c1cc(O)cc(O)c1` (centres undefined) [Metaproterenol Hemisulfate (Orciprenaline)], -0.939.
In the case of `CN(C)CCC(c1ccc(Br)cc1)c1ccccn1` (centres undefined) [Brompheniramine Maleate], the “nuclear count per well” value came out at 0.606.
As for `CC(C)(S)[C@@H](N)C(=O)O` [Penicillamine (D-Penicillamine)], the figure is 0.74.
As for `CCCCCCCCCCC[C@@H](C[C@@H]1OC(=O)[C@H]1CCCCCC)OC(=O)[C@H](CC(C)C)NC=O` [Orlistat (Tetrahydrolipstatin)], the figure is -0.622.
As for `N[C@@H]1CONC1=O` [Cycloserine], the figure is 0.653; as for `CC(C)NNC(=O)c1ccncc1` [Iproniazid Phosphate], -0.732.
With `N#C/C(=C\c1ccc(O)c(O)c1)C(=O)NCc1ccccc1`, the “nuclear count per well” value was -1.1.
As for `CCCCCCCCCCCCCCCC(=O)O[C@@H]1[C@@H](O)[C@@H](O)[C@@H]([C@H](NC(=O)[C@@H]2C[C@@H](CCC)CN2C)[C@H](C)Cl)O[C@@H]1SC`, the figure is -0.35; as for `C#C[C@]1(O)CC[C@H]2[C@@H]3CCC4=Cc5oncc5C[C@]4(C)[C@H]3CC[C@@]21C` [Danazol], -0.75; as for `COC1=C(OC)C(=O)c2ccccc2C1=O` [2,3-Dimethoxy-1,4-naphthoquinone], -5.79.
For the compound `C[C@]12C=CC(=O)C=C1CC[C@@H]1[C@@H]2[C@@H](O)C[C@@]2(C)[C@H]1CC[C@]2(O)C(=O)CO` [Prednisolone], the “nuclear count per well” value was found to be 0.623.
To `O=C1CCCC(=O)C1C(=O)c1ccc(C(F)(F)F)cc1[N+](=O)[O-]` [Nitisinone] belongs -0.815; to `CC(C)C[C@H](NC(=O)[C@@H](COC(C)(C)C)NC(=O)[C@H](Cc1ccc(O)cc1)NC(=O)[C@H](CO)NC(=O)[C@H](Cc1c[nH]c2ccccc12)NC(=O)[C@H](Cc1cnc[nH]1)NC(=O)[C@@H]1CCC(=O)N1)C(=O)N[C@@H](CCCNC(=N)N)C(=O)N1CCC[C@H]1C(=O)NNC(N)=O` [Goserelin Acetate], -0.85; to `Cc1c(C(=O)Nc2ccc(N3C[C@@H](C)O[C@@H](C)C3)nc2)cccc1-c1ccc(OC(F)(F)F)cc1`, 0.565.
As for `CN(C)c1nc(N(C)C)nc(N(C)C)n1` [Altretamine], the figure is 0.0993; as for `NC[C@H]1O[C@H](O[C@H]2[C@H](O)[C@@H](O[C@H]3O[C@H](CO)[C@@H](O)[C@H](N)[C@H]3O)[C@H](N)C[C@@H]2N)[C@H](N)C[C@@H]1O` [Tobramycin], -0.0705; as for `COc1ccc2[nH]c([S@@+]([O-])Cc3ncc(C)c(OC)c3C)nc2c1` [Esomeprazole Potassium], 0.823.
As for `Cc1ccc(Nc2nccc(N(C)c3ccc4c(C)n(C)nc4c3)n2)cc1S(N)(=O)=O`, the figure is -0.0602; as for `Clc1ccc2nsnc2c1NC1=NCCN1`, 0.891.
For the compound `NNCCc1ccccc1` [Phenelzine Sulfate], the “nuclear count per well” value turned out to be 0.336.
Consider `C[C@@H](O)[C@H]1C(=O)N2C(C(=O)O)=C(S[C@@H]3CN[C@H](CNS(N)(=O)=O)C3)[C@H](C)[C@H]12` [Doripenem], for which the “nuclear count per well” value was -0.646.
As for `NS(=O)(=O)c1cc2c(cc1Cl)NCNS2(=O)=O` [Hydrochlorothiazide], the “nuclear count per well” value is -0.11.
As for `c1ccc2c(c1)CCCC2C1=NCCN1` (centres undefined), the figure is 0.0582; as for `COC(=O)C1=C(C)NC(C)=C(C(=O)OC(C)C)C1c1cccc2nonc12` (centres undefined) [Isradipine], -1.15; as for `CCN(CC)CC(=O)Nc1c(C)cccc1C`, 0.097.
As for `CC1=C(/C=C/C(C)=C/C=C/C(C)=C\C(=O)O)C(C)(C)CCC1` [13-cis retinoic acid], the figure is 0.404; as for `CCCN[C@H]1CCc2nc(N)sc2C1` [Pramipexole Dihydrochloride Monohydrate], 0.788; as for `CN1CCN(CCCN2c3ccccc3Sc3ccc(C(F)(F)F)cc32)CC1` [Trifluoperazine], -1.97.
As for `O=C1Cc2cc(CCN3CCN(c4nsc5ccccc45)CC3)c(Cl)cc2N1` [Ziprasidone], the figure is 1.42; as for `CC(C)(C(=O)NCC(F)(F)C(F)(F)F)C(=O)N[C@@H]1C(=O)Nc2ccccc2-c2ccccc21`, 0.372; as for `COc1cc(-c2ccc(=O)[nH]n2)ccc1OC(F)F` [Zardaverine], 0.171.
